The full list was thinned out, with hits kept by preference.
ROC1-CUL1 inh: inhibitors of human ROC1-CUL1 ubiquitin ligase activity; P62877+Q13616; in vitro K48 di-Ub FRET, acceptor:donor ratio, 45 min; inhibition, % at 10 µM; 140,000 compounds, 0.6% hits; AID 1347404; in the data active means inhibition above about 25%
Target sequence (P62877 whole entry, looked up): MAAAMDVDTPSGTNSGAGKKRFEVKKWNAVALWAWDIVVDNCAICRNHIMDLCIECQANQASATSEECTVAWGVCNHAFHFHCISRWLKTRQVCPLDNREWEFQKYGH
Target sequence (Q13616 whole entry, looked up): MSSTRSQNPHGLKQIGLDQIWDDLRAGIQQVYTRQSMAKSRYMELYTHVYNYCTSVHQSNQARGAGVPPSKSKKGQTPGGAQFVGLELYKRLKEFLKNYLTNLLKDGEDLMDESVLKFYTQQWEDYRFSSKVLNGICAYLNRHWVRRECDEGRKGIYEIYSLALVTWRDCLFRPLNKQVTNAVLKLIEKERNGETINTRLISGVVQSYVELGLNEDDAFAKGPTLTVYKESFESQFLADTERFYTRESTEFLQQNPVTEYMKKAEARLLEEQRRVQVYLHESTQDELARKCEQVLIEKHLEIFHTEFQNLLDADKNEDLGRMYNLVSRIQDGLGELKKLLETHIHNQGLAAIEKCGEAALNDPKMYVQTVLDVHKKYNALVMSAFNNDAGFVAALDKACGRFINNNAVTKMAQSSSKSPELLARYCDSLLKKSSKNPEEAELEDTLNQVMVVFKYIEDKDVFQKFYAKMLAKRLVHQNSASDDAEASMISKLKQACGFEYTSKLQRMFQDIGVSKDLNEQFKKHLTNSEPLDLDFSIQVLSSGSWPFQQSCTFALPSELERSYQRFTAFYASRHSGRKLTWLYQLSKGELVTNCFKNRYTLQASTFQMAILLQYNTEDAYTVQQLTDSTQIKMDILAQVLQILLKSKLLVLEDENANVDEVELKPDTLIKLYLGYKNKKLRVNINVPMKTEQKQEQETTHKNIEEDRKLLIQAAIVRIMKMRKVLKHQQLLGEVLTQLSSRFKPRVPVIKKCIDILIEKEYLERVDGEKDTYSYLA
Hits are given with their value.

Results for Cc1c(CC(=O)NCc2ccon2)c2c(n1CC1CCCO1)CCCC2=O (configuration not stated) ?
ROC1-CUL1 inh: inactive

What do the screens show for `CCCCCCCC1=NN2C(=N)/C(=C/c3ccc(-c4ccc(F)cc4)o3)C(=O)N=C2S1`?
ROC1-CUL1 inh: inactive

Results for CC1(C)OC(=O)C(C=NCc2ccccc2)C(=O)O1 ?
ROC1-CUL1 inh: inactive

What do the screens show for `Cc1cc(/C=C2/C(=O)NC(=S)N(c3ccc(F)cc3)C2=O)c(C)n1-c1ccc(O)cc1`?
ROC1-CUL1 inh: inactive

What do the screens show for `CCOc1ccccc1/C=C1\C(=O)NN(c2ccc(Br)cc2)C1=O`?
ROC1-CUL1 inh: inactive

What do the screens show for `C=CCC(O)(CC=C)CNC1CCN(c2cccc(NC(=O)CC3CCCC3)c2)CC1`?
ROC1-CUL1 inh: inactive

What do the screens show for `COc1cc(Br)cc(/C=C2/C(=O)NC(=O)N(c3cc(C)cc(C)c3)C2=O)c1O`?
ROC1-CUL1 inh: inactive

What do the screens show for `Cc1ccc(NC(=O)Cn2nnc3sc4c(c3c2=O)CCCC4)c(C)c1`?
ROC1-CUL1 inh: inactive

What do the screens show for `Cc1ccccc1C(=O)N1CCN(c2ccc(NC(=O)CSc3ccc(Cl)cc3)cc2)CC1`?
ROC1-CUL1 inh: 29.7

How did COc1cccc(N2CCN(S(=O)(=O)c3ccc(F)c(F)c3)CC2)c1 do in these assays?
ROC1-CUL1 inh: inactive

What do the screens show for `CCOc1ccccc1NC(=O)Nc1ccccc1OCc1cc(=O)n2ccccc2n1`?
ROC1-CUL1 inh: inactive

What do the screens show for `O=C(c1ccc2oc(Cc3ccc(Cl)cc3)nc2c1)N(CCO)CCO`?
ROC1-CUL1 inh: inactive

What do the screens show for `COc1ccc(N2CCN(c3oc(-c4ccc(COc5cccc(C)c5)o4)nc3C#N)CC2)cc1`?
ROC1-CUL1 inh: inactive

What do the screens show for `CCOCC(O)CNCc1cn[nH]c1-c1ccc(OC)c(F)c1` (configuration not stated)?
ROC1-CUL1 inh: inactive

What do the screens show for `CC(CCc1ccccc1)NC(=O)CSc1n[nH]c(-c2ccc(F)cc2)n1` (configuration not stated)?
ROC1-CUL1 inh: inactive

How did COc1cc(/C=C2/SC(=S)N(c3cccc(C(F)(F)F)c3)C2=O)ccc1OC(=O)c1ccc(C)cc1 do in these assays?
ROC1-CUL1 inh: inactive

How did O=C(NN1C(=O)C2C(c3ccccc3)C=CC(c3ccccc3)C2C1=O)c1ccncc1 (configuration not stated) do in these assays?
ROC1-CUL1 inh: inactive

How did Nc1c(C(=O)c2ccccc2)sc2nc(-c3ccccc3)ccc12 do in these assays?
ROC1-CUL1 inh: inactive

How did Cc1[nH]nc2c1C(c1ccccc1OC(F)F)C(C#N)C(=N)O2 (configuration not stated) do in these assays?
ROC1-CUL1 inh: inactive

Results for Cc1ccc2nc(N3CCN(c4ccccc4Cl)CC3)nc(-c3ccccc3)c2c1 ?
ROC1-CUL1 inh: inactive

Results for COc1cc(/C=C2\C(=O)NN(c3ccccc3)C2=O)cc(Br)c1OCc1ccccc1C ?
ROC1-CUL1 inh: 93.6

What do the screens show for `CC(C)C(C)OC1CC(=O)CC2C(=O)c3c(O)ccc(O)c3C(=O)C12` (configuration not stated)?
ROC1-CUL1 inh: 60.2

Results for N#Cc1c(OCc2ccc(F)cc2)nc2c(c1-c1cccnc1)CCc1ccccc1-2 ?
ROC1-CUL1 inh: inactive

How did COc1ccc(NC(=O)Cn2cnc3scc(-c4ccc(OC)c(OC)c4)c3c2=O)cc1 do in these assays?
ROC1-CUL1 inh: inactive

Results for Cc1oc2cc(OC(C)C)ccc2c(=O)c1Oc1ccccc1F ?
ROC1-CUL1 inh: inactive

What do the screens show for `Cc1cccc(Nc2nc(-c3ccccc3)c3cc(C)ccc3n2)c1`?
ROC1-CUL1 inh: inactive

How did CC(C)(C)C(=O)NC1CCS(=O)(=O)C1 (configuration not stated) do in these assays?
ROC1-CUL1 inh: inactive

Results for CCOC(=O)c1c(C)sc(-c2c(-c3ccc4c(c3)OCCO4)[nH]c3c2c(=O)n(C)c(=O)n3C)c1O ?
ROC1-CUL1 inh: 33.2

What do the screens show for `CCOC(=O)C1=C(c2ccccc2)N=c2s/c(=C/c3ccccc3O)c(=O)n2C1c1ccc2c(c1)OCO2` (configuration not stated)?
ROC1-CUL1 inh: inactive

How did NCCNC(=O)c1c(NC(=O)c2ccccc2)sc2c1CCCC2 do in these assays?
ROC1-CUL1 inh: 34.1

How did CC1=NN(c2ccc(F)cc2)C(=O)C1C(c1ccccc1)c1c(C)[nH]n(-c2ccc(F)cc2)c1=O (configuration not stated) do in these assays?
ROC1-CUL1 inh: inactive

Results for O=C(N/N=C/c1cc([N+](=O)[O-])ccc1O)c1ccccn1 ?
ROC1-CUL1 inh: inactive

Results for CN1C(=O)C(Cc2cc(Cl)ccc2O)=NC1=S ?
ROC1-CUL1 inh: 27.0

Results for O=C(CSc1nc2ccccc2nc1SCC(=O)c1ccccc1)c1ccccc1 ?
ROC1-CUL1 inh: inactive

Results for CCc1nn2c(N)c(C=C3C=C(Cl)C(=O)C(Cl)=C3)c(=O)nc2s1 ?
ROC1-CUL1 inh: inactive

Results for CC(C)c1ccc(N2C(=O)/C(=C/c3ccc(Sc4ccccc4)o3)C(=O)NC2=S)cc1 ?
ROC1-CUL1 inh: 97.3

Results for CC(=O)N=C1C(=O)c2ccccc2C(=O)C1NCCOc1ccccc1 (configuration not stated) ?
ROC1-CUL1 inh: inactive

What do the screens show for `CN1C(=O)C(=NCCc2ccccc2)C2c3ccccc3C(=O)c3cccc1c32` (configuration not stated)?
ROC1-CUL1 inh: 36.2

Results for CCOC(=O)C1=NN(c2ccccc2)C(=O)/C1=C\c1ccc(F)cc1 ?
ROC1-CUL1 inh: inactive

Results for CN1CCN(C(=O)CSc2nnc(CCCOc3ccc(Cl)cc3Cl)o2)CC1 ?
ROC1-CUL1 inh: inactive

Results for Clc1nc2ccccc2n2c(-c3ccccc3)nnc12 ?
ROC1-CUL1 inh: 25.2

What do the screens show for `CCN1C(=O)CC(C(=O)Nc2ccc(Cl)cc2)SC1=Nc1ccc2c(c1)OCO2` (configuration not stated)?
ROC1-CUL1 inh: inactive

What do the screens show for `Cc1cc(=O)n2nc(N3CCC(C(=O)NCc4ccccc4F)CC3)sc2n1`?
ROC1-CUL1 inh: inactive

Results for O=C1C(=O)C(C(=O)/C=C/c2cccc(Cl)c2)C=C(Br)C=C1Br (configuration not stated) ?
ROC1-CUL1 inh: 87.0

Results for CCCCCC(=O)N(CN1C(=O)c2ccccc2C1=O)c1ccc(C)cc1 ?
ROC1-CUL1 inh: inactive

What do the screens show for `O=C(O)C1=NN(c2ccccc2)C(=O)/C1=C\c1cccs1`?
ROC1-CUL1 inh: 25.8

Results for NC(=O)N=Nc1c(O)[nH]c2ccc(Br)cc12 ?
ROC1-CUL1 inh: inactive

Results for COC(=O)C1C(CS(=O)(=O)c2ccc(C)cc2C)=NC(=O)NC1c1ccc(C)cc1 (configuration not stated) ?
ROC1-CUL1 inh: inactive

What do the screens show for `COc1cccc(/C=C/C(=O)c2ccccc2)c1`?
ROC1-CUL1 inh: inactive

Results for CCC1NC(=O)c2ccccc2N1c1cccc(Cl)c1 (configuration not stated) ?
ROC1-CUL1 inh: inactive

Results for O=C(c1ccc(F)cc1Cl)N1CCN(S(=O)(=O)c2ccc(Cl)s2)CC1 ?
ROC1-CUL1 inh: inactive

Results for CC(=O)c1cccc(NC(=O)c2onc3c2CCCC3)c1 ?
ROC1-CUL1 inh: inactive

What do the screens show for `N=C1C(Br)C(=O)Nc2nnc(-c3ccc(Cl)cc3)n21` (configuration not stated)?
ROC1-CUL1 inh: 31.5

Results for COc1cccc(S(=O)(=O)NCC(=O)N2CCN(C(=O)c3ccco3)CC2)c1 ?
ROC1-CUL1 inh: inactive

How did Cc1oc2c(O)c(O)ccc2c(=O)c1Oc1ccc(F)cc1 do in these assays?
ROC1-CUL1 inh: 56.3

Results for Cc1cc(S(=O)(=O)Nc2cc3c(cc2C)n(C)c(=O)c(=O)n3C)ccc1F ?
ROC1-CUL1 inh: inactive
